Bioassay records: PubChem, several laboratories
BH1578 lux ind: quorum light induction in luxS cqsA deficient V. cholerae; V. cholerae BH1578 lux reporter, luminescence, 6 h; activation, % at 18.7 µM; 350,000 tested, 0.16% active; in the data active = activation mostly above about 9.7%, no sharp cut-off; inconclusive = no clear call, values can overlap the other calls; inactive = mostly below about 3.7%
Anthrax LF prot: blocks Bacillus anthracis lethal factor protease; multiplex microsphere protease cleavage assay, LF; inhibition, % at 10 µM; 360,000 tested, 0.12% active; note: plate controls were buffer without enzyme for full effect and enzyme alone for no effect
Target sequence (P15917 whole entry, looked up): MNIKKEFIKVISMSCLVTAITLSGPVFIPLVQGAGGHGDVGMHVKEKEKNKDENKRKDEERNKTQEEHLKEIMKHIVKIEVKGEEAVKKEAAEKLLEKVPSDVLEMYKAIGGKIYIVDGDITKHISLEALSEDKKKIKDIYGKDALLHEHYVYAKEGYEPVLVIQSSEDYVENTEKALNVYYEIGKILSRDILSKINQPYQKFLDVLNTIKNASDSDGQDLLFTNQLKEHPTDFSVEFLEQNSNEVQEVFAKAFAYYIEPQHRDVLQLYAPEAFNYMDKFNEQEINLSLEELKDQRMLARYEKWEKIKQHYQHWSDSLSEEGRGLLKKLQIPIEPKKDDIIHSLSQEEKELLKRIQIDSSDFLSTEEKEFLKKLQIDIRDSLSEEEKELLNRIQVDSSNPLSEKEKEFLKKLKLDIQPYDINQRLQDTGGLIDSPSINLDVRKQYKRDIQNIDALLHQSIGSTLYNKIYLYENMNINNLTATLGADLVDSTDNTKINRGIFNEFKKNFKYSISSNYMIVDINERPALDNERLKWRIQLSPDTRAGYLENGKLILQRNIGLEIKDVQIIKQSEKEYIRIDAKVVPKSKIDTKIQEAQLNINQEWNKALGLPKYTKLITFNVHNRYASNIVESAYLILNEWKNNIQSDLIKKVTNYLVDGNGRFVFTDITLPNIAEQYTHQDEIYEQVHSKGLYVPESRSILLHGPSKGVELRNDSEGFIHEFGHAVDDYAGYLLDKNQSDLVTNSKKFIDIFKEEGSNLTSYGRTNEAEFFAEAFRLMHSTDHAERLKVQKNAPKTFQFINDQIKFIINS
Autofluor counter: flagged as autofluorescent in microsphere protease counterscreen; compound autofluorescence counterscreen, microsphere flow cytometry; hits give high values; fluorescence intensity (test concentration not listed); 360,000 tested, 3.1% active; in the data active = fluorescence intensity above about 16000; inconclusive = no clear call, values can overlap the other calls
BoNT A protease: blocks Botulinum neurotoxin A light chain protease. multiplex microsphere protease substrate cleavage, flow cytometry. inhibition, % at 10 µM. 360,000 tested, 0.17% active. AID 588499; note: plate controls were buffer without enzyme for full effect and enzyme alone for no effect
BoNT-F LC inh: BoNT F light chain protease inhibition | Multiplex microsphere protease cleavage assay, flow cytometry | inhibition, % at 10 µM | 360,000 tested, 0.22% active | AID 588497; in the data active = inhibition above about 35%, passing the limit was not always enough; inconclusive = no clear call, values can overlap the other calls; note: plate controls were buffer without enzyme for full effect and enzyme alone for no effect
BJeLR viability: BJeLR cell viability loss | inhibition, % (concentration not given with the values) | 300,000 tested, 0.17% active | BJeLR (HRASV12) viability, CellTiter-Glo ATP luminescence, 48 h; in the data active = inhibition above about 50%; inconclusive = no clear call, values can overlap the other calls
* = called active by the depositor; i = inactive; ? = inconclusive; / = not tested or not shown. Hits are enriched below; roughly 3.7% of the tested compounds scored in any of these assays. Cut-off read from the data, not from the text of the source, unless noted: active = inhibition above about 30%; inconclusive = no clear call, values can overlap the other calls; inactive = below that.

SMILES | BH1578 lux ind | Anthrax LF prot | Autofluor counter | BoNT A protease | BoNT-F LC inh | BJeLR viability
O=C(Nc1ccon1)c1cc2ccccc2oc1=O | -0.2 | -1.7 | 20901* | -1.0 | -1.8 | 1.7
Cc1cc(C(=O)NNC(=S)NCC2CCCO2)cs1 (stereo not drawn) | -0.1 | -8.0 | 19574* | 2.5 | 1.2 | -0.4
c1cc(C2OCCO2)cs1 | 0.6 | -7.1 | 3203 | -0.4 | -2.9 | /
CC1=NN(c2ccccc2)C(=O)/C1=C\N1CC(C)OC(C)C1 (stereo not drawn) | i | -2.8 | 16159* | 1.2 | 0.0 | -3.7
COC(=O)c1ccc2c(=O)n(CCO)c(=S)[nH]c2c1 | i | 1.8 | 8136 | 0.3 | 3.7 | -5.9
CC(C)CNC(=O)C(=O)N/N=C/c1cccs1 | -0.1 | -0.7 | 18172* | -5.4 | -6.8 | 0.3
O=C(NCCCN1CCOCC1)c1cc(-c2ccc(Br)cc2)on1 | i | -15.5 | 18589* | 15.1 | 13.8 | -1.4
CCCCCCCCN1C(=O)[C@H](CC(=O)NCc2ccc(C)o2)C[C@@]2(C(=O)OC)CCCCC=C12 | / | -0.1 | 5530 | 0.9 | 5.4 | /
CC1(c2nnnn2Cc2ccccc2)CCC(=O)N1Cc1cccnc1 (stereo not drawn) | / | 7.9 | 5972 | -0.3 | 6.4 | /
CCCCSc1nsc(NC(C)=O)n1 | 1.8 | 1.2 | 22275* | 2.0 | 1.7 | 0.7
CCC(Sc1ncccc1C(=O)OC(C)C)C(=O)NCc1ccco1 (stereo not drawn) | i | -0.1 | 7901 | 0.8 | 5.1 | -0.7
O=C(/C=C/c1ccc([N+](=O)[O-])cc1)NCCSc1ccccc1 | 0.9 | -1.3 | 23722* | ? | -2.6 | -5.5
Cc1ccccc1OCC1CNC(=O)O1 (stereo not drawn) | -1.0 | 1.8 | 2006 | -0.2 | 0.0 | -0.7
COc1cc(Cn2c3ccc(NC(=S)NCc4ccc(C)cc4)cc3c(=O)n2C)ccc1F | -0.4 | -0.3 | 3795 | -0.1 | -8.0 | /
Cc1ccc(NC(=O)Cc2noc3ccccc23)cc1 | -0.7 | 3.4 | 5464 | 0.8 | 7.8 | 12.8
CC(NC(=O)c1ccncc1)C(C)(C)C (stereo not drawn) | -0.4 | -13.1 | 21180* | 6.2 | 3.9 | -10.7
Cc1nc2nc(C)c(CCC(=O)N3CCN(c4ccccn4)CC3)c(C)n2n1 | -0.2 | -5.3 | 23157* | -1.2 | -3.4 | 7.9
O=c1c([N+](=O)[O-])cccn1Cc1ccccc1Cl | -0.3 | -1.0 | 4516 | -0.3 | -15.0 | -1.2
COc1ccc(-c2nc3ccc(Cl)cn3c2Cc2cccc(F)c2)cc1OC | / | 14.4 | 9094 | 5.7 | -2.4 | /
Cc1ccc2nc(C)/c(=N\O)c(C)nc2c1 | -0.5 | -1.1 | 16928* | -1.5 | -4.9 | 7.7
Cc1cc(C=C(C#N)C#N)ccc1N1CCCC1 | -0.5 | 20.9 | 3451 | 50.2* | 14.0 | 0.9
CCOc1cc2[nH]c(=S)n(C3CC3)c(=O)c2cc1OCC | 0.6 | 0.6 | 3956 | 0.3 | -1.4 | 3.0
O=[N+]([O-])c1ccc(Sc2cccc3cccnc23)c([N+](=O)[O-])c1 | -1.4 | -2.2 | 20643* | ? | 6.1 | /
O=C1CC(N2CCC(c3nc4ccccc4o3)CC2)C(=O)N1c1cc(Cl)cc(Cl)c1 (stereo not drawn) | -2.4 | -0.7 | 22844* | 0.9 | -0.9 | -15.0
Nc1nc(Br)c2c(F)cccc2c1-c1ccccc1 | i | 1.1 | 21859* | -4.1 | -4.9 | /
SMILES | BH1578 lux ind | Anthrax LF prot | Autofluor counter | BoNT A protease | BoNT-F LC inh | BJeLR viability
COC(=O)C1=C(C)N=C2SCCC(=O)N2C1c1ccc(C(=O)OC)cc1 (stereo not drawn) | i | -1.4 | 24822* | -3.4 | -7.3 | 1.1
CCC(=O)N1CCC1(C)C(=O)NCc1ccc(SC)cc1 (stereo not drawn) | -4.5 | 3.9 | 3692 | -0.3 | -3.9 | /
C1C2CC3C1C3C2=NN=C1C2CC3C(C2)C13 | -0.3 | -8.6 | 3846 | 0.0 | -2.6 | /
CCOC(=O)c1c(C)oc2cc(Br)c(OC)cc12 | i | -0.8 | 25149* | -2.8 | -4.0 | -1.4
CC1(c2nnnn2-c2ccc3c(c2)OCCO3)CCC(=O)N1CCc1ccccc1F (stereo not drawn) | / | -4.2 | 4209 | -0.3 | -6.2 | /
CC1(C)CC(=O)C(C(c2ccco2)C2C(=O)CC(C)(C)CC2=O)C(=O)C1 | i | -1.9 | 23157* | -0.6 | -2.4 | 15.9
c1ccc(-c2nc3ccccc3nc2-c2ccccn2)nc1 | i | 0.3 | 22188* | 1.8 | 2.9 | -2.3
CCOc1cc2[nH]c(=S)n(Cc3ccc(C)o3)c(=O)c2cc1OCC | -0.2 | -5.1 | 17111* | ? | -4.8 | -21.4
Cc1ccc(C)c(NC(=O)C2CC(Cl)=CCC2C(=O)O)c1 (stereo not drawn) | -0.2 | -2.6 | 7777 | 0.5 | 4.2 | -3.1
O=C(NCc1ccc2c(c1)OCO2)c1nn(-c2ccccc2)c(=O)c2ccccc12 | 1.4 | -8.8 | 21677* | ? | -8.4 | -3.9
CCOCC(=O)N1CCCC(C(=O)OCC)C1 (stereo not drawn) | i | -2.7 | 5002 | 0.0 | -29.0 | -1.6
O=C(Nc1ccc(F)cc1F)N1CCN(C/C=C/c2ccccc2)CC1 | -0.1 | 0.1 | 6072 | -0.4 | -3.7 | 5.3
CCC(=O)N1CCC1(C)C(=O)Nc1cc(-c2ccccc2)nn1C (stereo not drawn) | -0.3 | 5.1 | 3459 | -0.2 | 2.7 | /
Cn1c(SCc2ccccc2)nc(C(F)(F)F)cc1=O | -0.9 | 13.1 | 4673 | -0.7 | 2.8 | -2.2
CCOC(=O)N1CC=C2C(C#N)=C(N)C(C#N)(C#N)[C@H](c3ccc(OCC)c(OCC)c3)[C@H]2C1 | -0.2 | 0.4 | 20898* | -1.9 | -3.1 | 2.2
COc1ccc(Cl)cc1S(=O)(=O)Nc1ccc(Cl)cn1 | i | 9.4 | 3036 | -2.2 | -8.3 | -6.9
CC(=O)NC(Cc1ccc(F)cc1)C(=O)N1CCN(C(=O)NCc2ccccc2)CC1 (stereo not drawn) | 0.1 | -5.9 | 20125* | -0.9 | -1.2 | 5.7
CCOc1ccc(N=Cc2ccc([N+](=O)[O-])cc2)c(O)c1 | i | 3.3 | 3646 | 8.0 | -3.4 | /
COc1ccc(N2CCN(CCCNC(=O)C3(S(=O)(=O)c4ccc(Cl)cc4)CC3)CC2)cc1 | 1.0 | -7.2 | 26083* | ? | -15.7 | -4.2
COc1cccc(C(=O)n2cnnc2N)c1OC | i | -1.8 | 19978* | 2.1 | 1.0 | 1.1
CC(C)(C)Cc1c(-c2ccc(Cl)cc2)nc2c(Cl)cc(C(F)(F)F)cn12 | / | -7.7 | 5762 | -0.9 | -6.4 | /
Cc1ccc(S(=O)(=O)NC(=NCc2ccccc2)c2ccc(F)cc2)cc1 | 0.7 | 10.5 | 6056 | 0.5 | -3.2 | -7.4
COc1ccc(CC(=O)OCC(=O)NC(=O)NC23CC4CC(CC(C4)C2)C3)cc1 | i | -1.1 | 24237* | -0.9 | -1.0 | -8.2
Cc1onc(-c2ccccc2Cl)c1C(=O)Nc1ccc(-c2cn3cccnc3n2)cc1 | i | -1.7 | 16485* | ? | 0.4 | 2.9
Cc1cc(OCC(=O)OCC(=O)N2CCCCC2)ccc1Cl | -0.4 | -7.9 | 3733 | 0.1 | 0.2 | /
